Screening results (PubChem)
Sampled rows, rich in hits. Any-hit rate of the full collection: about 4.6%.
D1 ag – activates the human D1 dopamine receptor; HEK293 T-REx D1 cells, calcium flux, agonist mode; activation, % at 2 µM; 360,000 compounds, 1% hits; AID 504660
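Agonism was scored from calcium flux recorded over 180 s (1 read/s) after pintool compound addition, following a 10-cycle baseline. Cells were inducible force-coupled HEK293 TREx D1, plated overnight at 30 C and loaded with no-wash calcium dye.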
D1 antag – human D1 dopamine receptor antagonism; 360,000 compounds, 3.2% hits; HEK293 TREx D1 cells, calcium flux, dopamine EC80; stronger effect = lower value; activity change, negative = inhibition, % at 10 µM; in the data active = activity change below about -30%
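Compound effects on dopamine-evoked calcium signalling were measured in tetracycline-induced HEK293 Trex D1 cells. Dopamine at EC80 followed a 180 s compound pre-read, and fluorescence was tracked kinetically for 180 s more.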
TRHR enhancer – TRH receptor (human) allosteric enhancement | P34981 | TRHR cells, fluo-8 calcium fluorescence, EC20 TRH enhancement | enhancement, % at 2 µM | 360,000 compounds, 0.66% hits | AID 493056; in the data active = enhancement above about 30%
Target sequence (P34981 whole entry, looked up): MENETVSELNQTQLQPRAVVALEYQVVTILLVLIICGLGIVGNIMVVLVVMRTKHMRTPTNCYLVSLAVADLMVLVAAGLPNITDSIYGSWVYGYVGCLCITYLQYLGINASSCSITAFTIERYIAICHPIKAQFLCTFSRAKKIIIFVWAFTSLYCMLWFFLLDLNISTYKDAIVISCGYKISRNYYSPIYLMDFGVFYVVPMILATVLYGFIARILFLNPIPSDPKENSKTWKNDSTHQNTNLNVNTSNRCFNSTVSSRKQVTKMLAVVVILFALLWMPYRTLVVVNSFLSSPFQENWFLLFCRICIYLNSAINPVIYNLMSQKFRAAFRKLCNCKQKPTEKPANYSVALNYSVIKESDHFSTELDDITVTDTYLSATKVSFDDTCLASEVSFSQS
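Enhancer read-out: after compound pinning and an initial kinetic agonist-mode read, an EC20 of TRH (10 nM final) was injected and fluo-8 calcium signal (Ex 480/Em 530) followed at 1 s/cycle for 100 cycles in TRHR-expressing cells.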
D1 potentiator – potentiators of human D1 dopamine receptor. HEK293 TREx D1 cells, calcium flux, dopamine EC20 potentiation. potentiation, % at 10 µM. P21728. 360,000 compounds, 0.036% hits; in the data active = potentiation above about 30%
TRHR agonist – activates the human TRH receptor; P34981; TRHR cells, calcium flux fluo-8, FDSS agonist mode; activation, % at 2 µM; 360,000 compounds, 0.18% hits
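Fluo-8-loaded TRHR cells; 10 s baseline, compound added, kinetic Ca2+ fluorescence read 1/s, agonist mode.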
Of the large screens only hits and unclear results are named; the others gave an inactive call; ! = not confirmed by another sample. Cut-off read from the data, not from the text of the source, unless noted: active = activation above about 30%; inactive = the rest.

CCC(=O)N/C=C/n1cnc2cc(C(F)(F)F)ccc21	none
C=CCn1c(SCC(=O)N(CC)CC)nc(O)cc1=O	none
COc1ccc(-n2c(COc3cccc4ccccc34)nnc2SCC(=O)NCc2ccco2)cc1	D1 antag -34
CCOC(=O)COc1ccc(S(=O)(=O)c2ccc(OCC(=O)OCC)cc2)cc1	none
Cc1cc(OCC(=O)Nc2cccc(S(=O)(=O)N3CCCCC3)c2)ccc1Cl	none
COc1ccc(N(C)S(=O)(=O)c2cccc(C(=O)NCC3CCCO3)c2)cc1 (stereo unspecified)	none
CCN1C(=O)[C@H]2[C@@H](c3ccc(-c4cc(C(C)=O)cs4)cc3)N3CCC[C@@]3(C(=O)OC)[C@H]2C1=O	D1 antag -31.1
COc1cc(OC)cc(C(=O)OCc2cc3ccccc3[nH]c2=O)c1	D1 antag -40.4
CS(=O)(=O)N1CCC(n2c(C(F)(F)F)nc3cccnc32)CC1	none
O=S(=O)(c1ccc2c(c1)OCO2)N1CCN(S(=O)(=O)c2c(F)cccc2F)CC1	none
CN(C)S(=O)(=O)c1ccc(NC(=O)C2CC3C=CC2C3)cc1 (stereo unspecified)	D1 antag -30.2
COC(=O)c1scc(-c2ccc(C)cc2)c1S(=O)(=O)Nc1ccc(OC(F)(F)F)cc1	D1 antag -31
CC(NCCC1(Cc2ccccc2Cl)CCOC(C)(C)C1)c1cccs1 (stereo unspecified)	D1 ag 47
CN(C(=O)c1ccc(NC(=O)c2ccco2)cc1)c1ccccc1	none
CC1Cc2cc(/C(O)=C3/C(=O)C(=O)N(CCN4CCOCC4)C3c3ccc(C(C)C)cc3)ccc2O1 (stereo unspecified)	none
Cc1n[nH]c(C)c1CCN(C)C(=O)C1CCC(=O)N(CC2CCCCC2)C1 (stereo unspecified)	none
Cc1cc(OCC(=O)Nc2cccc(S(=O)(=O)N3CCCC3)c2)ccc1Cl	D1 antag -30.1
COc1ccc2[nH]c(=O)c(CN(Cc3cccnc3)C(=O)Nc3ccccc3)cc2c1	D1 antag -37
CCOc1ccc(NCc2cccn2-c2nnc(N3CCC(C(=O)NCCc4ccc(OC)c(OC)c4)CC3)s2)cc1	D1 antag -31
CCc1nc2ccc(C(=O)NCc3ccc(N(C)C)cc3)cc2nc1CC	none
Cc1ccc(/C=C/C(=O)Nc2ccc(Oc3ccccc3)cc2)o1	D1 antag -32
CCN(CC(=O)Nc1ccc2c(c1)OCCO2)C(=O)C1CC(=O)N(c2ccc(OC)cc2OC)C1 (stereo unspecified)	none
CCOC(=O)c1cc(C#N)c(SC)nc1-c1ccccc1	D1 antag -44
Cc1ccc(OCc2cc(C(=O)N3CCC(Oc4cccnc4)CC3)no2)cc1C	none
CC(C)c1ccc(NC(=O)CCNC(=O)N2CC(=O)Nc3ccccc32)cc1	none
Cc1ccc2nc(N(CCCN(C)C)C(=O)CCc3ccccc3)sc2c1	none
Cc1ccc(N2CC(NC(=O)c3cccs3)CC2=O)cc1C (stereo unspecified)	none (no result: D1 antag)
Cc1sc2nc(SCC(=O)N3CCCC3)[nH]c(=O)c2c1C	D1 antag -34
O=C(Nc1ccc(F)cc1)OCCOc1ccc(Br)cc1	D1 antag -55
Clc1cccc(-c2ccc(/C=N/n3cnnc3)o2)c1	D1 antag -33.3
CCN1CCN(Cc2c(O)ccc3c2O/C(=C\C=C\c2ccccc2)C3=O)CC1	none
CCn1c(N2CCN(C(=S)NCCc3ccccc3)CC2)nc2ccccc21	D1 antag -35.8
CC(=O)Nc1ccc(Nc2cc(-c3ccccc3)nc3ncnn23)cc1	TRHR enhancer 38
COc1ccc(C(=O)NCc2cc(C)nc3ccccc23)cc1OC	none
CN1C(=O)c2cccc(NCCCN3C(=O)c4ccccc4C3=O)c2C1=O	none
Cc1ccc(Cl)cc1N1CCN(CC(=O)Nc2ccc(CN3CCCCC3)cc2)CC1	D1 ag 54, D1 antag -48
CCCCc1ccc(-n2nc3cc(C)c(NC(=O)c4ccc(C#N)cc4F)cc3n2)cc1	none
CC1(C)Cc2cccc(C(=O)Nc3ccc(Cl)cc3)c2O1	D1 antag -34
O=C(NCCOCCn1c(=O)oc2ccccc21)Nc1ccc(F)cc1F	none
O=C(CCCOc1ccc(Cl)cc1Cl)N1CCc2ccccc2C1	D1 ag 33
COC(=O)c1ccc(=O)c2nc3/c(=C/O)c(O)cc(=O)c3[nH]c12	none
